Screening data from PubChem.
Most compounds without a hit are left out; they make up all but 2.2% or so of the library.
PLC-gamma1 inh – blocks human PLC-gamma1 enzyme activity | P19174 | purified PLC-gamma1, fluorogenic substrate, fluorescence | inhibition, % at 12.2 µM | hit rate 0.84% among 370,000 | AID 720700; in the data active = inhibition above about 9.5%
NPR1 activator – GC-A (human) enzyme activation; HEK293 GC-A cells, cGMP TR-FRET, EC30 ANP; 0% at EC30 ANP, 100% saturating ANP; P16066; activation, % at 10 µM; hit rate 0.14% among 370,000; in the data active = activation above about 40%
Target sequence (P16066 whole entry, looked up): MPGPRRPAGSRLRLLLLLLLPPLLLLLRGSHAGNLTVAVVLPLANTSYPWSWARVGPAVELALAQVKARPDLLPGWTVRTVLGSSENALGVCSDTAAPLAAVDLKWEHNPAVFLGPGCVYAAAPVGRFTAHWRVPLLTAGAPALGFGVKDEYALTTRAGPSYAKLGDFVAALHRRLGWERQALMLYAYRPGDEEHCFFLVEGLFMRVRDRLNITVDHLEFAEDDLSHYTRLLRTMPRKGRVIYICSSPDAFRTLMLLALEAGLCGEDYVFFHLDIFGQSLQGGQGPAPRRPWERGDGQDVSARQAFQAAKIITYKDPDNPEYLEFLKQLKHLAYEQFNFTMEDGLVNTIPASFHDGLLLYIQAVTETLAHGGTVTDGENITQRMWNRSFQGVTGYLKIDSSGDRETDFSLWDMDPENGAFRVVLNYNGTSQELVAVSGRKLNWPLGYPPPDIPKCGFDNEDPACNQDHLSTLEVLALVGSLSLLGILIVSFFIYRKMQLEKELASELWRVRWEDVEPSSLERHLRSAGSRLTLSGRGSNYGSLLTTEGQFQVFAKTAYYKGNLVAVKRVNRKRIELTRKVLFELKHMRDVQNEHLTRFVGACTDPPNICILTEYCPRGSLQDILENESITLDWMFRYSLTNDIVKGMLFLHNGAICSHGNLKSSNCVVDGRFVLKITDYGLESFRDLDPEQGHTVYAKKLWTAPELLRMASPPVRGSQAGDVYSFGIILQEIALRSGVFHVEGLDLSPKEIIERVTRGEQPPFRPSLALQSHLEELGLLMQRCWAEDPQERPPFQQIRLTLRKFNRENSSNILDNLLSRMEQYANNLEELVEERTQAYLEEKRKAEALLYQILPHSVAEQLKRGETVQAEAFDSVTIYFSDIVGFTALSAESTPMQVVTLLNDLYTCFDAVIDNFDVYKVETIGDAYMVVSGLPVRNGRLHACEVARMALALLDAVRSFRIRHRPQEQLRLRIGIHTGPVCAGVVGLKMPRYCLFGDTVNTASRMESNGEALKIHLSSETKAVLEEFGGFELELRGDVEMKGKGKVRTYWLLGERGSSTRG
PLCb3 inh – blocks human PLC-beta3 enzyme activity; Q01970; Purified PLC-beta3, fluorogenic substrate, fluorescence; inhibition, % at 12.2 µM; hit rate 0.18% among 370,000; AID 720704; in the data active = inhibition above about 11%
Rce1 inhib – yeast Ras-converting enzyme inhibition; Q03530; yeast membranes, quenched prenylated peptide cleavage fluorescence; calls only; hit rate 0.27% among 290,000; AID 2563;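 active = fall in fluorescence gain of 50% or more versus controls, with final raw signal at or below 3038400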
PfM18AAP inh-1 – PfM18AAP enzyme inhibition; recombinant PfM18AAP, H-Glu-NHMec fluorogenic cleavage; inhibition, % at 7.35 µM; hit rate 1.2% among 290,000; AID 1822;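 active = inhibition above the campaign mean inhibition over all tested compounds plus 3 SD, cut at about 28% in these data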
GC-B act – GC-B (human) receptor activation | HEK293-GC-B cells, CNP EC30, cGMP TR-FRET; 0% at EC30 CNP, 100% saturating CNP | P20594 | hit rate 0.11% among 370,000 | activation, % at 10 µM;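 active = activation at 10 µM reaching about 35% in either raw or pattern-adjusted values, limit read from the data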
PfM18AAP inh-2 – confirmation of Plasmodium falciparum M18 aspartyl aminopeptidase inhibitors; shares compounds with PfM18AAP inh-1; recombinant PfM18AAP, H-Glu-NHMec fluorogenic cleavage; inhibition, % at 7.35 µM; hit rate 28% among 2,400; AID 2170;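 active = mean inhibition over replicate wells above the hit cutoff set for the earlier primary screen, cut at about 29% in these data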
CTSL1 counter – Cathepsin L (human) inhibition, confirmation; shares compounds with PfM18AAP inh-1; inhibition, % at 5.96 µM; 2,400 tested, under 10 active; purified cathepsin L1, Z-Leu-Arg-MCA fluorescence; AID 2178;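 active = average inhibition across replicates above the hit cutoff set in the earlier primary screen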
A number is an active result.

For CCCC1=NN2C(=N)/C(=C\c3ccc(SCc4ccco4)o3)C(=O)N=C2S1 the results were Rce1 inhib inactive and PfM18AAP inh-1 inactive.
COC(=O)C1CN(Cc2ccccc2)CCS(=O)(=O)N1Cc1ccc(F)cc1 (stereo not given) was read as PLC-gamma1 inh inactive, NPR1 activator inactive, PLCb3 inh inactive and GC-B act inactive.
Screening CC(C)(C)c1ccc(-c2noc(CCC(=O)NC3CC3)n2)cc1 returned PLC-gamma1 inh inactive, NPR1 activator inactive, PLCb3 inh inactive and GC-B act inactive.
`C=CCn1c(SCC(=O)c2ccc(O)c(O)c2)nnc1-c1cccnc1` gave PLC-gamma1 inh inactive, NPR1 activator inactive, PLCb3 inh inactive, Rce1 inhib inactive, PfM18AAP inh-1 54, GC-B act inactive, PfM18AAP inh-2 inactive and CTSL1 counter inactive.
For N#Cc1c(NC(=O)CSc2ncn[nH]2)sc2c1CCCCC2 the results were PLC-gamma1 inh inactive, NPR1 activator inactive, PLCb3 inh inactive, Rce1 inhib inactive, PfM18AAP inh-1 32, GC-B act inactive, PfM18AAP inh-2 inactive and CTSL1 counter inactive.
`Cc1occc1C(=O)NNS(=O)(=O)c1ccc(Cl)cc1` gave PLC-gamma1 inh inactive, NPR1 activator inactive, PLCb3 inh inactive, Rce1 inhib inactive, PfM18AAP inh-1 inactive and GC-B act inactive.
`CCOc1cc(C(=O)NC(=S)Nn2cnnc2)cc(OCC)c1OCC` gave PLC-gamma1 inh inactive, NPR1 activator inactive, PLCb3 inh inactive, Rce1 inhib inactive, PfM18AAP inh-1 75, GC-B act inactive, PfM18AAP inh-2 75 and CTSL1 counter inactive.
Nc1cc2c(cc1O)CCCC2 was read as PLC-gamma1 inh inactive, NPR1 activator inactive, PLCb3 inh inactive, Rce1 inhib inactive, PfM18AAP inh-1 32.6, GC-B act inactive, PfM18AAP inh-2 57.8 and CTSL1 counter inactive.
`COC(=O)c1ccc(Cn2ccc3ccc(-c4ccc5ccn(C(=O)c6ccc(C)cc6)c5c4)cc32)cc1` gave PLC-gamma1 inh inactive, NPR1 activator inactive, PLCb3 inh inactive and GC-B act inactive.
Screening O=C(COC(=O)CNC(=O)c1ccccc1F)NC12CC3CC(CC(C3)C1)C2 returned PLC-gamma1 inh 12, NPR1 activator inactive, PLCb3 inh inactive and GC-B act inactive.
`O=[N+]([O-])c1cc2c(cc1/C=N\NS(=O)(=O)c1ccccc1)OCO2` gave PLC-gamma1 inh inactive, NPR1 activator inactive, PLCb3 inh inactive, Rce1 inhib inactive, PfM18AAP inh-1 48, GC-B act inactive, PfM18AAP inh-2 inactive and CTSL1 counter inactive.
Cc1c(C)n(C(=O)CSc2ncn[nH]2)c2ccccc12 was read as PLC-gamma1 inh inactive, NPR1 activator inactive, PLCb3 inh inactive, Rce1 inhib inactive, PfM18AAP inh-1 82.7, GC-B act inactive, PfM18AAP inh-2 52.2 and CTSL1 counter inactive.
Screening CCC(CC)c1nnc(NC(=O)C2CC(=O)N(CCc3ccc(F)cc3)C2)s1 (stereo not given) returned PLC-gamma1 inh inactive, NPR1 activator inactive, PLCb3 inh inactive, Rce1 inhib inactive, PfM18AAP inh-1 35, GC-B act inactive, PfM18AAP inh-2 inactive and CTSL1 counter inactive.
For CC(C)CN1C[C@@H]2CSCCS(=O)(=O)N2C1=O the results were PLC-gamma1 inh inactive, NPR1 activator inactive, PLCb3 inh inactive and GC-B act inactive.
Screening Cc1oc2ccc(O)cc2c1C(=O)c1ccc([N+](=O)[O-])cc1 returned PLC-gamma1 inh inactive, NPR1 activator inactive, PLCb3 inh inactive, Rce1 inhib inactive, PfM18AAP inh-1 inactive and GC-B act inactive.
Screening COc1cc(/C=N\Nc2nc3ccccc3o2)cc(OC)c1OC returned PLC-gamma1 inh inactive, NPR1 activator inactive, PLCb3 inh inactive, Rce1 inhib inactive, PfM18AAP inh-1 inactive and GC-B act inactive.
For Cc1ccc(C(=O)n2cnnc2N)cc1C the results were PLC-gamma1 inh inactive, NPR1 activator inactive, PLCb3 inh inactive, Rce1 inhib inactive, PfM18AAP inh-1 44, GC-B act inactive, PfM18AAP inh-2 57 and CTSL1 counter inactive.
`Cc1cc(O)c(Oc2cc(C)cc(O)c2O)c(O)c1` gave PLC-gamma1 inh inactive, NPR1 activator inactive, PLCb3 inh inactive, PfM18AAP inh-1 49.6, GC-B act inactive, PfM18AAP inh-2 36.2 and CTSL1 counter inactive.
COc1ccc(-n2c(SCC(=O)NCc3ccco3)nc3sc4c(c3c2=O)CCN(C)C4)cc1 was read as PLC-gamma1 inh inactive, NPR1 activator inactive, PLCb3 inh inactive, Rce1 inhib inactive, PfM18AAP inh-1 34, GC-B act inactive, PfM18AAP inh-2 inactive and CTSL1 counter inactive.
Screening O=C1CCCCc2cc(O)c(O)cc21 returned PLC-gamma1 inh inactive, NPR1 activator inactive, PLCb3 inh inactive and GC-B act inactive.
CC(C)NC(=O)OC[C@H]1O[C@H](C#Cc2ccc(C(C)(C)C)cc2)C=C[C@H]1O was read as PLC-gamma1 inh inactive, NPR1 activator inactive, PLCb3 inh inactive and GC-B act inactive.
For O=C(Cc1ccccc1)NN1C(=O)/C(=C/c2ccc(C(=O)O)cc2)SC1=S the results were PLC-gamma1 inh inactive, NPR1 activator inactive, PLCb3 inh inactive, Rce1 inhib inactive, PfM18AAP inh-1 34, GC-B act inactive, PfM18AAP inh-2 inactive and CTSL1 counter inactive.
CCC(C)NC(=O)Nc1ccc(F)c(Cl)c1 (stereo not given) was read as PLC-gamma1 inh inactive, NPR1 activator inactive, PLCb3 inh inactive, Rce1 inhib inactive, PfM18AAP inh-1 inactive and GC-B act inactive.
For O=S(=O)(Nc1ccc(C(O)(C(F)(F)F)C(F)(F)F)cc1)c1cccs1 the results were PLC-gamma1 inh inactive, NPR1 activator inactive, PLCb3 inh inactive and GC-B act inactive.
Screening O=C(OCC#CCSc1nnc(-c2cccc3ccccc23)o1)c1cccc(C(F)(F)F)c1 returned PLC-gamma1 inh inactive, NPR1 activator inactive, PLCb3 inh inactive and GC-B act inactive.
For COc1ccc(-c2cnc(N)nc2-c2ccc(OCc3ccccc3)cc2O)cc1 the results were PLC-gamma1 inh inactive, NPR1 activator inactive, PLCb3 inh inactive, Rce1 inhib inactive, PfM18AAP inh-1 inactive and GC-B act inactive.
`COc1cccc(-c2cc(C(C)=O)c3n(c2=O)CCC3)c1OC` gave PLC-gamma1 inh inactive, NPR1 activator inactive, PLCb3 inh inactive and GC-B act inactive.
